Each structure is given as a SMILES string. Where “and” joins values, the source holds several entries; their conditions need not be identical. Equal values may be shown once. Out of some 120,000 compounds screened, about 5,300 (4.4%) were called active. Not shown: some 22% with an inconclusive outcome. Calls come from the whole dose curve; as a rule, active = well fitted inhibition curve with a large enough effect; inconclusive = small, poorly fitted or top-dose-only effect; inactive = no such curve, though single readings can be large or run the other way. The entries come from a sample that favours actives as a whole. A call without a number means that no potency is given here. The source holds several records for some structures; these can differ, active in one and inactive in another.
Potency is the fitted concentration of half-maximal effect.

This test in a line: qHTS Primary assay for Inhibitors of Plasmodium falciparum Dd2 growth in vitro. Note: nearly all actives have a fitted effect of over 65% in size. To be noted: P. falciparum Dd2 growth, SYBR Green, 72 h; series mostly up to 28.9 µM. In short, it runs like this:
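Readout: SYBR Green fluorescence, 485 nm excitation, 535 nm emission, after ~16 h lysis at 37C. Before that, Dd2-infected red cells (2.5% hematocrit) grew 72 h with compound, 29 uM top final concentration.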
Take `O=C1CCN(C(=O)CN2CCCCCC2)CCCC(c2nc(-c3ccccc3)no2)CCN1` (configuration not stated): the Potency entry was “inactive”.

Regarding `N#Cc1cccc(CN2C[C@H](O)C[C@H]2c2nc(-c3ccccn3)no2)c1`, the Potency entry was “inactive”.

In the case of `CC(Cn1cncn1)Nc1nc(-c2ccncc2)nc2c1cnn2C` (configuration not stated), the Potency result was “inactive”.

In the case of `CC(C)C[C@@H]1N[C@H](C(=O)NCc2ccc(F)cc2)Cc2cn(C)c3cccc1c23`, the Potency was 14.1 µM (active).

Turning to `COc1cccc(NC(=O)c2cnc3n[nH]c(-c4ccc(OC)cc4C)c3n2)c1`, the Potency entry is “inactive”.

Consider `N#Cc1cccc(C(=O)NC2CCN(c3cc(-c4ccc(Cl)cc4)[nH]n3)C2)c1` (configuration not stated), for which the Potency result was “inactive”.

With `O=C(c1ccccn1)N1CCC2(CNS(=O)(=O)c3cnccc3O2)C1` (configuration not stated), the Potency entry is “inactive”.

Take `COc1ccc(CCNC(=O)c2ccc(-n3c(C)cc4c3CCCC4)cc2)cc1OC`: the Potency was 11.2 µM (active).

In the case of `Cc1ccc(-n2c(C3CCN(C(=O)c4ccccc4C(F)(F)F)CC3)n[nH]c2=O)cc1`, the Potency entry is “inactive”.

Regarding `CCn1cnnc1CC1CCN(C(=O)c2cc(-c3ccc(F)cc3)nc3ccccc23)CC1`, the Potency entry is “inactive”.

`CCC(C)N1Cc2cc(NC(=O)c3ccc([N+](=O)[O-])cc3)ccc2OCC1=O` (configuration not stated): the Potency result is “inactive”.

Regarding `CC1(C)[C@H](Cc2cc(-c3ccccc3)on2)C[C@@H]1NCC1CC1`, the Potency is 12.6 µM (active).

With `O=C(NCc1ccco1)C1CCCN(c2cnn(Cc3ccccc3)c(=O)c2)C1` (configuration not stated), the Potency result was “inactive”.

`CC(C)c1ccc(CNC(=O)c2noc(-c3ccc[nH]c3=O)n2)cc1`: the Potency entry is “inactive”.

For the compound `Cc1ccccc1-c1ccc(C(=O)NCCCn2ccnc2C(C)C)cn1`, the Potency entry is “inactive”.

As for `CN(Cc1ccccc1)C(=O)C1CCCN(c2cnn(Cc3ccccc3)c(=O)c2)C1` (configuration not stated), the Potency result was “inactive”.

Take `Cc1ccc2nc3n(c2c1)[C@@H](CNC(=O)c1ccc(C#N)cc1)COC3`: the Potency result was “inactive”.

In the case of `COc1ccc(OCC2CCN(CC3(O)CCCNC3)CC2)cc1` (configuration not stated), the Potency is 12.6 µM (active).

`O=C(Cc1cccs1)NC1CCCN(c2cc(-c3ccccc3)[nH]n2)C1` (configuration not stated): the Potency result is “inactive”.

Regarding `Cc1ccc(NC(=O)Nc2ccc(C)n(CC(=O)NCCN3CCCC3)c2=O)cc1`, the Potency entry is “inactive”.

Take `O=C(Cn1nc2n(c1=O)CCCC2)Nc1ccc(Cl)cc1`: the Potency entry was “inactive”.

Take `CNC(=O)N1CCCN(S(C)(=O)=O)C(c2ccccc2)CC(=O)NCC1` (configuration not stated): the Potency entry is “inactive”.

Take `CC(C)(C)C(=O)N1CC[C@@H](CC(=O)O)[C@@H](CCN2CCN(c3cccc(C(F)(F)F)c3)CC2)C1`: the Potency result is “inactive”.

With `O=C(c1ccc(F)cc1)N1CCCC(c2nn(-c3cccc(Cl)c3)c(=O)[nH]2)C1` (configuration not stated), the Potency result is “inactive”.

On to `CC1CCN(C(=O)C[C@@H]2c3nc(NC(=O)c4ccnc(Cl)c4)sc3C[C@@H]3[C@](C)(CO)[C@H](O)CC[C@]32C)CC1`, for which the Potency is 6.31 µM (active).

With `COc1ccc(-c2c(C)c3ccc(O)c(CN4CCCC4)c3oc2=O)cc1OC`, the Potency result is “inactive”.

Consider `O=C(O)CCC(=O)N1Cc2[nH]cnc2C[C@H]1c1nc(-c2ccc3ccccc3c2)no1`, for which the Potency entry was “inactive”.

`CCC(O)c1cc2n(n1)CCN(C(=O)c1cnc(C)nc1-c1ccccc1)C2` (configuration not stated): the Potency entry was “inactive”.

Consider `Cc1nn2c(c1-c1ccccc1N1CCCC1)N(C(=O)c1ccn(C)n1)CCC2`, for which the Potency entry is “inactive”.

Consider `CCN1CCN(c2ncc3c(n2)CC(c2ccccc2O)CC3=O)CC1` (configuration not stated), for which the Potency is 8.91 µM (active).

Turning to `Cc1cc(C)cc(NC(c2nnc(-c3cccc(F)c3)o2)c2ccc(F)cc2Cl)c1` (configuration not stated), the Potency was 3.55 µM (active).

For the compound `Cc1ccc(S(=O)(=O)c2cn(Cc3ccccc3)c3cc(N4CCCC4)c(F)cc3c2=O)c(C)c1`, the Potency is 12.6 µM (active).

For the compound `COc1ccc(CNC(=O)[C@@H]2Cc3cn(Cc4ccncc4)c4cccc(c34)[C@H](CC(C)C)N2)cc1`, the Potency result was “inactive”.

For `CCCC(c1cccs1)n1cc(-c2cncnc2)nn1` (configuration not stated), the Potency result is “inactive”.

As for `CCc1ccccc1NC(=O)c1cnn(-c2ccc(F)cc2)c1C1CCNCC1`, the Potency entry is “inactive”.

With `COc1ccc(NC(=O)Cn2ccn3nc(-c4ccc(F)cc4)c(CO)c3c2=O)c(OC)c1`, the Potency entry is “inactive”.

On to `COc1ccc(-c2noc(-c3cccn3CC(=O)Nc3ccccc3)n2)cc1F`, for which the Potency was 1.58 µM (active).

With `O=C(NC1CCCN(c2cc(-c3ccc(Cl)cc3)[nH]n2)C1)c1ccncc1` (configuration not stated), the Potency entry was “inactive”.

`CCOc1ccc(NC(=O)CN2CCN(CC(=O)Nc3ccc(OC)cc3)CC2)cc1`: the Potency entry was “inactive”.

On to `O=C1CC2CCN(Cc3cccnc3)CC2CCN1` (configuration not stated), for which the Potency entry is “inactive”.

As for `COC(=O)c1ccccc1NC(=O)c1cc(-c2ccccc2O)no1`, the Potency is 4.47 µM (active).

`C=CCNC(=O)CCc1c(CC)nn(-c2ccccc2)c1Oc1ccccc1OC`: the Potency entry is “inactive”.

Consider `COc1cccc(-n2c(=O)c3c(C)c(C(=O)N(C)C)sc3n(CC(=O)NCCc3ccc(OC)c(OC)c3)c2=O)c1`, for which the Potency entry is “inactive”.

As to `CCN1CCc2nc3sc(C(=O)Nc4ccccc4OC(F)(F)F)c(N)c3cc2C1`, the Potency was 10 µM (active).

As for `Cc1cc(F)ccc1NC(=O)CCC1CCCN(C(=O)c2ccc(Cl)s2)C1` (configuration not stated), the Potency result is “inactive”.

As for `Cc1ncsc1C1N(C2CCN(C(=O)c3ccncc3)CC2)C(=O)C12CCCC2` (configuration not stated), the Potency entry was “inactive”.

On to `CCc1ccc(CNC(=O)C2CCN(c3nnc(C)c4c(C)n(-c5ccc(C)cc5)nc34)CC2)cc1`, for which the Potency is 10 µM (active).

For the compound `COc1ccc(C2=NOC3(CCCN([S+](=O)([O-])c4ccccc4)C3)C2)cc1` (configuration not stated), the Potency result was “inactive”.

Consider `COc1ccc(N2CCN(C(=O)c3cn(C)c4ccc(S(=O)(=O)N5CCOCC5)cc4c3=O)CC2)cc1`, for which the Potency entry was “inactive”.

Take `O=C(NCCC1CCN(C(=O)Nc2cc(F)ccc2F)CC1)c1cc(F)ccc1F`: the Potency entry is “inactive”.

In the case of `O=C(CCc1ccccc1)NCc1ccc2c(c1)CCN2C(=O)c1ccccc1`, the Potency entry is “inactive”.

For `O=[S+]([O-])(c1ccc(Br)cc1)c1nnn2c1nc(NC1CC1)c1ccccc12`, the Potency result was “inactive”.

Take `O=C(Nc1ccc(F)cc1F)N1CCC2(CC1)SCC(=O)N2c1ccc(Cl)cc1`: the Potency result was “inactive”.

On to `Cc1ccccc1C(=O)NCc1cccnc1Oc1cccc(C(F)(F)F)c1`, for which the Potency entry is “inactive”.

As for `CN1CCCN(S(=O)(=O)c2ccccc2)CCC(=O)NCC1`, the Potency entry is “inactive”.

On to `CC(C)(C)CC(=O)N1CC[C@@H](CC(=O)O)[C@@H](CCN2CCN(c3ccc(F)cc3)CC2)C1`, for which the Potency entry was “inactive”.

As for `CC(=O)c1ccc(NC(=O)C2CCN(S(=O)(=O)c3c(C)noc3/C=C/c3ccc(C)cc3)CC2)cc1`, the Potency entry is “inactive”.

For the compound `CS(=O)(=O)N1CCCN(C(=O)Cc2cccc(F)c2)CCNC(=O)CC1c1ccccc1` (configuration not stated), the Potency entry is “inactive”.

With `CCN1CC2(CCN(C(=O)c3cc4c(nc3OC)CCC4)CC2)OC1=O`, the Potency result is “inactive”.

For the compound `COc1cccc(-c2ccnc3nc(-c4ccccc4OC)nn23)c1`, the Potency result is “inactive”.

For `COc1cccc(-c2n[nH]c3c2C(c2cccc(O)c2)N(C)C3=O)c1` (configuration not stated), the Potency result was “inactive”.

In the case of `O=C(Cc1cccc(F)c1)N1CCCC(Cc2nncn2-c2ccccc2)C1` (configuration not stated), the Potency entry is “inactive”.

Take `CCc1noc(-c2nnn3c2COC(c2ccc(OC)cc2)C3)n1` (configuration not stated): the Potency result is “inactive”.

With `O=C(Cn1cccc1-c1nc(-c2ccc(F)cc2)no1)Nc1cc(F)cc(F)c1`, the Potency entry was “inactive”.

Regarding `CN(CC(=O)N1CCCC(Cc2nncn2-c2ccccc2)C1)S(=O)(=O)c1cccs1` (configuration not stated), the Potency result is “inactive”.

As to `Cc1cc(N2CCC(NC(=O)c3ccc(N(C)C)cc3)C2=O)ccc1F` (configuration not stated), the Potency result was “inactive”.

Regarding `O=C(CN1CC2CC(C1)[C@H]1CCCC(=O)N1C2)N1CCN(c2ccccn2)CC1` (some centres not stated), the Potency result was “inactive”.

As for `CCn1cnnc1CC1CCN(C(=O)C2CCN(Cc3nc(-c4cccc(C)c4)oc3C)CC2)CC1`, the Potency is 3.16 µM (active).

For the compound `COc1ccccc1N1CCN(C(=O)c2ccccc2-c2ncc[nH]2)CC1=O`, the Potency entry was “inactive”.

With `COc1ccc(-c2noc(CC3CCN(C(=O)Cc4ccc(C)cc4)CC3)n2)cc1`, the Potency result is “inactive”.

On to `COc1ccc(OC)c(S(=O)(=O)N2CCCCCCNC(=O)CC2c2ccccc2)c1` (configuration not stated), for which the Potency entry is “inactive”.

For the compound `CCc1nc2ccc(C(=O)N3CCN(c4cc(Cl)ccc4C)CC3)cc2nc1CC`, the Potency was 11.2 µM (active).

For `O=C1CC(c2ccccc2)N(Cc2cn[nH]c2-c2ccc(F)cc2)CCCCCN1` (configuration not stated), the Potency is 8.91 µM (active).

For `Cc1nc(-c2ccc(Cl)cc2)n(Cc2cc(F)cc(F)c2)c(=O)c1CCO`, the Potency result was “inactive”.

Take `CN(CC1CCOC1)C(=O)c1ccc(F)cc1F` (configuration not stated): the outcome was “inactive [at 5.79 µM]”.

Consider `COc1ccc(CCC(=O)NCc2ccc3c(c2)CCN3C(=O)c2ccc(F)cc2)cc1`, for which the Potency was 4.47 µM (active).

Turning to `O=C(c1ccc(C(F)(F)F)cc1)N1CCC([C@@H]2CNC[C@H]2CO)CC1`, the Potency entry is “inactive”.

Regarding `CCOc1ccc(-c2cc(C)n3nc(C(=O)Nc4ccc(C)c(C)c4)cc3n2)cc1`, the Potency entry was “inactive”.

For the compound `Cc1oc2ccn(Cc3ccccc3F)c(=O)c2c1C(=O)NCc1cccnc1`, the Potency entry was “inactive”.

For `COC[C@@H]1[C@H](NC(=O)C2CCN(C(=O)c3ccncc3)CC2)[C@@H]2CCO[C@H]12`, the Potency entry was “inactive”.

`Cc1ccc(CNC(=O)CCc2c(C)nc3c(c(C)nn3-c3ccccc3)c2C)cc1`: the Potency entry was “inactive”.

Regarding `CC(C)Cc1ccc(CN2CCC3(CC2)Cc2ccccc2CNC3=O)cc1`, the Potency was 11.2 µM (active).

As to `COc1cc(OC)c(NC(=O)Cn2ccn3nc(-c4ccccc4)c(CO)c3c2=O)cc1Cl`, the Potency result was “inactive”.

Regarding `Cc1ccccc1CCNC(=O)C1CCN(c2nc3ccccc3nc2C(F)(F)F)CC1`, the Potency entry is “inactive”.

For `Cc1cccc(C)c1-c1nc(C(=O)N2CCN(c3ncccn3)CC2)n2ccccc12`, the Potency entry was “inactive and 12.6 µM (active)”.

For the compound `CCOC(=O)C1CCN(C(=O)C2(c3ccc(NS(C)(=O)=O)cc3)CCCCC2)CC1`, the Potency entry was “inactive”.

Turning to `Cc1ccc(-c2nocc2CCC(=O)N2CCN(c3ccccc3F)CC2)cc1`, the Potency result is “inactive”.

With `COc1ccc(N2CCC(NC(=O)c3ccc4[nH]ccc4c3)C2=O)cc1` (configuration not stated), the Potency result is “inactive”.

In the case of `Cc1nn(C)cc1CN(C)C(=O)C1CN(S(=O)(=O)c2cccnc2)CC12CCCCC2` (configuration not stated), the Potency result is “inactive”.

Consider `COCC(=O)NC1CCC12CCN(S(=O)(=O)c1c(C)noc1C)CC2` (configuration not stated), for which the Potency result is “inactive”.

Turning to `Cc1ccc(NC(=O)C(=O)NCC(c2cccnc2)N2CCOCC2)cc1` (configuration not stated), the Potency result is “inactive”.

Turning to `COc1cc(NC(=O)NCC2CCN(Cc3ccc(C)cc3)CC2)cc(OC)c1OC`, the Potency result was “inactive”.

Take `COc1ccccc1C(=O)N1CCC(c2n[nH]c(=O)n2-c2ccc(C)cc2)CC1`: the Potency result is “inactive”.

Take `CC1=C[C@@H](CNC2CCN(C)CC2)[C@H](C(C)C)C[C@H]1Cc1nc2ccccc2[nH]1`: the Potency was 7.08 µM (active).

With `Cn1nnnc1SCCCNCc1ccc(Cl)cc1`, the Potency entry is “inactive”.

On to `O=C(c1ccc(F)cc1)N1CCC2(CN[S+](=O)([O-])c3ccccc3N2)C1` (configuration not stated), for which the Potency result was “inactive”.

Consider `COc1ccc(CC(=O)NC[C@@H]2C=C(C)[C@H](Cc3nc4ccncc4[nH]3)C[C@H]2C(C)C)cc1`, for which the Potency result was “inactive”.

For the origin of these results see PubChem BioAssay AID1347417 (National Center for Advancing Translational Sciences (NCATS), 2020).
